Experimental data reported in PubChem BioAssay (NCATS).
“And” between values parts separate entries of the source, which are not always exact repeats. Equal entries are not always repeated. Inconclusive results are not listed. Where a call stands in place of a potency, no number is given. A structure can be active in one record and inactive in another. The source made the active and inactive calls. The call rests on the fitted dose curve; in most records, active means well fitted curve in the direction sought with a large enough effect; inconclusive means small, poorly fitted or top-dose-only effect, or another doubt; inactive means no such curve, though single readings can be large; an effect the other way counts as inactive or inconclusive.

What was measured:
[1] = Viability qHTS for spleen associated tyrosine kinase inhibitor (SYKi) naive MV4-11 cells (AID 1963823); further: nearly all actives have a fitted effect of over 40% in size
How it was run: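 qHTS, SYK inhibitor-naive MV4-11; 500 cells/well; 72 hr compound exposure, 37 C; CellTiter-Glo added, 10 min RT; luminescence read.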

[2] = Viability qHTS for spleen associated tyrosine kinase inhibitor (SYKi) drug resistant MV4-11 cells (AID 1963824); further: nearly all actives have a fitted effect of over 35% in size
How it was run: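 SYK-inhibitor-resistant MV4-11 AML cells were seeded at 500 per well onto compound and cultured 72 hours (37 °C, 5% CO2). CellTiter-Glo was then added, and after 10 min at room temperature, luminescence gave viability.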

[3] = Quantitative highthroughput screen to assess conditional lethalithy of NOMO1 cells grown in RPMI1640 with untreated serum (RPMI+s) (AID 1963876); further: nearly all actives have a fitted effect of over 35% in size
How it was run: (§1)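 Each medium arm—HPLM with 10% dialyzed FBS, or RPMI1640 with 5 mM glucose and 10% untreated or dialyzed FBS—was screened against an 11-point, 3-fold compound titration for 48 h at 37 °C, with CellTiter-Glo luminescence as endpoint.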

[4] = Quantitative highthroughput screen to assess conditional lethalithy of NOMO1 cells grown in RPMI1640 with dialyzed fetal bovine serum (RPMI+ds) (AID 1963877); further: nearly all actives have a fitted effect of over 30% in size; on Viability: series mostly up to about 46 µM
How it was run: as §1

[5] = Quantitative highthroughput screen to assess conditional lethalithy of NOMO1 cells grown in Human Plasma-Like Medium with dialyzed fetal bovine serum (HPLM+ds) (AID 1963878); further: nearly all actives have a fitted effect of over 35% in size
How it was run: as §1

[6] = Quantitative highthroughput screen to assess conditional lethalithy of P12 Ichikawa cells grown in Human Plasma-Like Medium with dialyzed fetal bovine serum (HPLM+ds) (AID 1963879); conditions: Potency: viability; further: nearly all actives have a fitted effect of over 35% in size; on Viability: series mostly up to about 46 µM
How it was run: as §1

[7] = Quantitative highthroughput screen to assess conditional lethalithy of P12 Ichikawa cells grown in RPMI1640 with dialyzed fetal bovine serum (RPMI+ds) (AID 1963880); conditions: Potency: P12-Ichikawa viability; further: nearly all actives have a fitted effect of over 35% in size
How it was run: as §1

[8] = Quantitative highthroughput screen to assess conditional lethalithy of P12 Ichikawa cells grown in RPMI1640 with untreated serum (RPMI+s) (AID 1963881); conditions: Potency: viability; further: nearly all actives have a fitted effect of over 35% in size; on Viability: series mostly up to about 46 µM
How it was run: as §1

[9] = Quantitative highthroughput screen to assess conditional lethalithy of SEM cells grown in Human Plasma-Like Medium with dialyzed fetal bovine serum (HPLM+ds) (AID 1963882); further: nearly all actives have a fitted effect of over 35% in size; on Viability: series mostly up to about 46 µM
How it was run: as §1

[10] = Quantitative highthroughput screen to assess conditional lethalithy of SEM cells grown in RPMI1640 with unreated serum (RPMI+s) (AID 1963883); further: nearly all actives have a fitted effect of over 35% in size
How it was run: as §1

[11] = Quantitative highthroughput screen to assess conditional lethalithy of SEM cells grown in RPMI1640 with dialyzed fetal bovine serum (RPMI+ds) (AID 1963884); further: nearly all actives have a fitted effect of over 35% in size; on Viability: series mostly up to about 46 µM
How it was run: as §1

[12] = Cellular viability qHTS for adrenocortical cancer (ACC) cell line SW-13 (AID 1963989); conditions: SW-13 ACC cells viability, CellTiter-Glo, 48 h; activity (max response): stronger effect = lower value; further: nearly all actives have a fitted effect of over 65% in size;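 on activity (max response): cells grown in serum-free medium with ITS supplement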
How it was run: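 Viability was read as CellTiter-Glo luminescence after 48 h compound treatment (up to 46 uM final) of SW-13 cells grown serum-free; titration curves were fit with a four-parameter logistic model to give IC50 and efficacy.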

[13] = Cellular viability qHTS for adrenocortical cancer (ACC) cell line NCI-H295R (AID 1963990); further: nearly all actives have a fitted effect of over 60% in size
How it was run: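 CellTiter-Glo ATP luminescence, read 48 h after compound addition, measured viability of NCI-H295R adrenocortical cells grown serum-free with ITS. Final concentrations spanned up to 46 uM. Data normalized to DMSO and doxorubicin, fitted for IC50 and maximal response.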
Potency means the concentration at half of the fitted maximal effect.

Row | SMILES | Potency [1] | Potency [2] | Potency [3] | Potency [4] | Potency [5] | Potency [6] | Potency [7] | Potency [8] | Potency [9] | Potency [10] | Potency [11] | activity (max response) [12] | Potency [13] | Potency [12]
1 | CC(C)(OCc1nn(Cc2ccccc2)c2ccccc12)C(=O)O | inactive | inactive | inactive | inactive | inactive | inactive | inactive | inactive | inactive | inactive | inactive | 3.54% (inactive) | inactive | 
2 | COc1cccc(OC)c1-c1cc(C(=O)NC2(C(=O)O)C3CC4CC(C3)CC2C4)nn1-c1ccnc2cc(Cl)ccc12 (configuration not stated) | 9.34 µM (active) | 5.9 µM (active) | inactive | inactive | inactive | inactive | inactive | inactive | inactive |  | inactive |  | inactive | 
3 | CC1Cc2ccccc2N1NC(=O)c1ccc(Cl)c(S(N)(=O)=O)c1 (configuration not stated) | inactive | inactive | inactive | inactive | inactive | inactive | inactive | inactive | inactive |  | inactive | 9.73% (inactive) and 7.78% (inactive) | inactive | 
4 | NCCc1ccc(O)c(O)c1 | 20.9 µM (active) | inactive and 18.6 µM (active) | 14800 nM (active) | 14800 nM (active) | 9350 nM (active) | inactive | inactive | inactive | 18700 nM (active) |  | 26400 nM (active) | -9.5% (inactive) and -1.11% (inactive) | inactive | 
5 | COc1cc2nc(N3CCN(C(=O)C4CCCO4)CC3)nc(N)c2cc1OC (configuration not stated) | inactive | inactive | inactive | inactive | inactive | inactive | inactive | inactive |  | inactive |  | -21% (inactive) |  | 
6 | C=CC(=O)Nc1cc2c(Nc3ccc(F)c(Cl)c3)ncnc2cc1C#CC(C)(C)N1CCN(C)CC1 | 0.59 µM (active) | 0.517 µM (active) | 9350 nM (active) | 5260 nM (active) | 5260 nM (active) | 5260 nM (active) | 5260 nM (active) | 5900 nM (active) | 2960 nM (active) |  | 3320 nM (active) |  | 3160 nM (active) | 3160 nM (active)
7 | CC(C)NCC(O)c1ccc(NS(C)(=O)=O)cc1 (configuration not stated) | inactive | inactive | inactive | inactive | inactive | inactive | inactive | inactive | inactive | inactive |  | 2.53% (inactive) | inactive | 
8 | NC1CCC(N[C@@H]2C[C@H]2c2ccccc2)CC1 (some centres not stated) | inactive | inactive | inactive | inactive | inactive | inactive | inactive | inactive | inactive |  | inactive | -23.4% (inactive) |  | 
9 | O=c1cc(N2CCOCC2)oc2c(-c3ccccc3)cccc12 | 5.9 µM (active) | inactive and 9.34 µM (active) | inactive | inactive | inactive | inactive | inactive | inactive |  | inactive |  |  | inactive | 
10 | CN(CCOc1ccc(NS(C)(=O)=O)cc1)CCc1ccc(NS(C)(=O)=O)cc1 | inactive | inactive | inactive | inactive | inactive | inactive | inactive | inactive | inactive | inactive |  | 0.645% (inactive) and 1.15% (inactive) | inactive | 
11 | COc1cc(NS(=O)(=O)c2ccc(N)cc2)nc(OC)n1 | inactive | inactive | inactive | inactive | inactive | inactive | inactive | inactive |  | inactive | inactive | -1.49% (inactive) | inactive | 
12 | CC(=O)NC(C)c1ccc(Oc2ccc(OC(C)C)cc2)cc1 (configuration not stated) | 10.8 µM (active) | 10.8 µM (active) | inactive | inactive | inactive | inactive | inactive | inactive |  | inactive | inactive |  |  | 
13 | Cc1nc(N)ncc1-c1nc(N2CCOCC2)c2sc(C(C)(C)O)cc2n1 | 2.59 µM (active) and 3.32 µM (active) | 3.66 µM (active) and 5.9 µM (active) | 209 nM (active) | 332 nM (active) | 37.2 nM (active) | 83.3 nM (active) | 372 nM (active) | 372 nM (active) | 148 nM (active) | 33.2 nM (active) |  |  | 2240 nM (active) | 
14 | COCCCN1CCC(NC(=O)c2cc(Cl)c(N)c3c2OCC3)CC1 | inactive | inactive | inactive | inactive | inactive | inactive | inactive | 18700 nM (active) |  | inactive | inactive | 15.7% (inactive) and -2.89% (inactive) | inactive | 
15 | O=C(/C=C\n1cnc(-c2cc(C(F)(F)F)cc(C(F)(F)F)c2)n1)NNc1cnccn1 | 0.833 µM (active) | 1.18 µM (active) | 1050 nM (active) | 933 nM (active) | 831 nM (active) | 588 nM (active) | 588 nM (active) | 524 nM (active) | 741 nM (active) |  | 741 nM (active) |  | 2240 nM (active) | 12600 nM (active)
